# From PubChem BioAssay
# Calls of active or inactive are those of the source.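 The calls were made as follows, unless noted: active = compound raises GLP1 secretion from the human gut endocrine cells, with no numeric limit stated; inactive = the rest.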
# Test: inhibition of endothelial tube formation, primary screen, imaging, VEGF stimulated, CD31 staining, tube area, NPC library (AID 1117340;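 active = compound that reduces growth-factor-driven endothelial tube area in a mixed cell culture, no cutoff stated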)
# Conditions: VEGF-stimulated ADSC/ECFC co-culture, at 10 µM, active compounds read high
row,SMILES,tube area decrease
1,CC(=O)N(CC(=O)N(C)C)c1ccccc1,3.9% (inactive)
2,CC(=O)CC/C=C(\C)CC/C=C(\C)CC/C=C(\C)CCC=C(C)C,19.6% (inactive)
3,OCC=Cc1ccccc1,0.4% (inactive)
4,NC(=O)C(=O)N/N=C/c1ccc([N+](=O)[O-])o1,28.8% (inactive)
5,CCOC(CN1CCN(CC(C)C(=O)c2ccccc2)CC1)c1ccccc1 (stereo not drawn),14% (inactive)
6,Nc1nnnn1-c1ccccc1,-14.5% (inactive)
7,NC(N)=NN=C(/C=C/c1ccc([N+](=O)[O-])o1)/C=C/c1ccc([N+](=O)[O-])o1,38.8% (active)
8,Nc1ccc(C(=O)Nc2ccccc2N)cc1,8.5% (inactive)
9,CN1N=C(C(N)=O)CCC1=O,1.5% (inactive)
10,C=CCNc1nc(NCC=C)nc(N2CCN(C(c3ccc(F)cc3)c3ccc(F)cc3)CC2)n1,17.9% (inactive)
11,Nc1ccc(S(=O)(=O)Nc2ccccc2)cc1,10.5% (inactive)
12,CN(C)CCN(Cc1ccsc1)c1ccccn1,-14.7% (inactive)
13,NCc1ccccc1Sc1ccccc1CO,-11.8% (inactive)
14,CCCCCCCCCCCCCCCC[N+](C)(C)CC,106% (active)
15,COc1cc(NS(=O)(=O)c2ccc(N)cc2)nc(C)n1,-13% (inactive)
16,C=Cc1c(C)c2cc3nc(cc4[nH]c(cc5nc(cc1[nH]2)C(C)=C5CCC(=O)O)c(CCC(=O)OC)c4C)[C@@]1(C)C3=CC=C(C(=O)OC)[C@@H]1C(=O)OC,-206% (inactive)
17,N[C@H]1CN(c2c(F)cc3c(=O)c(C(=O)O)cn(C4C[C@@H]4F)c3c2Cl)CC12CC2 (stereo partly drawn),-10.7% (inactive)
18,NC(=O)NC1N=C([O][Al])NC1=O (stereo not drawn),0.8% (inactive)
19,Cc1cccc(C)c1NC(=O)CN1CCCC1,-6.7% (inactive)
20,CC(=O)Nc1ccc(/C=N/NC(N)=S)cc1,-8.1% (inactive)

row,SMILES,tube area decrease
1,NCCNc1cccc2ccccc12,-35.7% (inactive)
2,O=c1[nH]c(=O)n([C@H]2O[C@H](CO)[C@@H](O)[C@@H]2O)cc1/C=C\Br,-20.7% (inactive)
3,O=C1NC(c2ccccc2)(c2ccccc2)C(=O)N1COP(=O)(O)O,-13% (inactive)
4,CCN(CC)CCSC(=O)C(c1ccccc1)c1ccccc1,3.2% (inactive)
5,O=C(O)Cc1csc(-c2ccc(Cl)cc2)n1,0.8% (inactive)
6,COc1cc2nc(Cl)nc(N)c2cc1OC,9.3% (inactive)
7,NC(=S)N=Nc1ccc(NN=C(N)N)cc1,15.7% (inactive)
8,C[C@@H](O)[C@H](N)C(=O)O,-11.2% (inactive)
9,Cc1cnc(NS(=O)(=O)c2ccc(N)cc2)nc1,-8.2% (inactive)
10,CCCCCOc1ccc(C2SC(=O)NC2=O)cc1OCC (stereo not drawn),5.8% (inactive)
11,FC1(F)C(F)(F)C(F)(F)C2(F)C(F)(F)C(F)(F)C(F)(F)C(F)(F)C2(F)C1(F)F (stereo not drawn),10.2% (inactive)
12,CCCCC[C@H](O)C=C[C@H]1[C@H](O)CC(=O)[C@H]1CC=CCCCC(=O)O,28.7% (inactive)
13,Cc1cc(N)c2cc(NC(=O)Nc3ccc4nc(C)cc(N)c4c3)ccc2n1,-0.3% (inactive)
14,CCCCC(O)/C=C(C)/C=C/C=C/C(=O)N1CCCC1=O (stereo not drawn),17.5% (inactive)
15,CC(C)(C)c1nnc(NS(=O)(=O)c2ccc(N)cc2)s1,-5.2% (inactive)
16,CC1(C)OC[C@@H](COC(=O)CCc2ccc(OC[C@@H](O)CNCCNC(=O)N3CCOCC3)cc2)O1,-22.2% (inactive)
17,CC(CCc1ccc2c(c1)OCO2)NN (stereo not drawn),23.7% (inactive)
18,CCCOc1ccc2c(c1)CC[C@@H]1[C@@H]2CC[C@]2(C)C(OC)CC[C@@H]12 (stereo partly drawn),-3.1% (inactive)
19,CC/C=C(\C(=O)N[C@@H]1C(=O)N2C(C(=O)OCOC(=O)C(C)(C)C)=C(COC(N)=O)CS[C@H]12)c1csc(N)n1,-9.6% (inactive)

# Test: GLP1 release stimulators, primary, NCI-H716, NPC library (AID 1117341); also: reference of the scale not given here
# Conditions: NCI-H716 cells, at 10 µM, active compounds read high
row,SMILES,GLP1 secretion stimulation
1,CC(=O)N(CC(=O)N(C)C)c1ccccc1,-1.1% (inactive)
2,CC(=O)CC/C=C(\C)CC/C=C(\C)CC/C=C(\C)CCC=C(C)C,-1.7% (inactive)
3,OCC=Cc1ccccc1,-1.9% (inactive)
4,NC(=O)C(=O)N/N=C/c1ccc([N+](=O)[O-])o1,-1.5% (inactive)
5,CCOC(CN1CCN(CC(C)C(=O)c2ccccc2)CC1)c1ccccc1 (stereo not drawn),-1.8% (inactive)
6,Nc1nnnn1-c1ccccc1,2.4% (inactive)
7,NC(N)=NN=C(/C=C/c1ccc([N+](=O)[O-])o1)/C=C/c1ccc([N+](=O)[O-])o1,-3% (inactive)
8,Nc1ccc(C(=O)Nc2ccccc2N)cc1,1.1% (inactive)
9,CN1N=C(C(N)=O)CCC1=O,2.5% (inactive)
10,C=CCNc1nc(NCC=C)nc(N2CCN(C(c3ccc(F)cc3)c3ccc(F)cc3)CC2)n1,-3.9% (inactive)
11,Nc1ccc(S(=O)(=O)Nc2ccccc2)cc1,3.7% (inactive)
12,CN(C)CCN(Cc1ccsc1)c1ccccn1,-2.8% (inactive)
13,NCc1ccccc1Sc1ccccc1CO,3.3% (inactive)
14,CCCCCCCCCCCCCCCC[N+](C)(C)CC,20.2% (active)
15,COc1cc(NS(=O)(=O)c2ccc(N)cc2)nc(C)n1,1% (inactive)
16,C=Cc1c(C)c2cc3nc(cc4[nH]c(cc5nc(cc1[nH]2)C(C)=C5CCC(=O)O)c(CCC(=O)OC)c4C)[C@@]1(C)C3=CC=C(C(=O)OC)[C@@H]1C(=O)OC,-1.9% (inactive)
17,N[C@H]1CN(c2c(F)cc3c(=O)c(C(=O)O)cn(C4C[C@@H]4F)c3c2Cl)CC12CC2 (stereo partly drawn),-1.5% (inactive)
18,NC(=O)NC1N=C([O][Al])NC1=O (stereo not drawn),-2.5% (inactive)
19,Cc1cccc(C)c1NC(=O)CN1CCCC1,1.1% (inactive)
20,CC(=O)Nc1ccc(/C=N/NC(N)=S)cc1,4.3% (inactive)

row,SMILES,GLP1 secretion stimulation
1,NCCNc1cccc2ccccc12,0.6% (inactive)
2,O=c1[nH]c(=O)n([C@H]2O[C@H](CO)[C@@H](O)[C@@H]2O)cc1/C=C\Br,1.5% (inactive)
3,O=C1NC(c2ccccc2)(c2ccccc2)C(=O)N1COP(=O)(O)O,5.2% (inactive)
4,CCN(CC)CCSC(=O)C(c1ccccc1)c1ccccc1,9.6% (inactive)
5,O=C(O)Cc1csc(-c2ccc(Cl)cc2)n1,-2.9% (inactive)
6,COc1cc2nc(Cl)nc(N)c2cc1OC,0.6% (inactive)
7,NC(=S)N=Nc1ccc(NN=C(N)N)cc1,-3.7% (inactive)
8,C[C@@H](O)[C@H](N)C(=O)O,1.6% (inactive)
9,Cc1cnc(NS(=O)(=O)c2ccc(N)cc2)nc1,-0.6% (inactive)
10,CCCCCOc1ccc(C2SC(=O)NC2=O)cc1OCC (stereo not drawn),3.7% (inactive)
11,FC1(F)C(F)(F)C(F)(F)C2(F)C(F)(F)C(F)(F)C(F)(F)C(F)(F)C2(F)C1(F)F (stereo not drawn),-0.8% (inactive)
12,CCCCC[C@H](O)C=C[C@H]1[C@H](O)CC(=O)[C@H]1CC=CCCCC(=O)O,3.8% (inactive)
13,Cc1cc(N)c2cc(NC(=O)Nc3ccc4nc(C)cc(N)c4c3)ccc2n1,32.3% (active)
14,CCCCC(O)/C=C(C)/C=C/C=C/C(=O)N1CCCC1=O (stereo not drawn),1.3% (inactive)
15,CC(C)(C)c1nnc(NS(=O)(=O)c2ccc(N)cc2)s1,0.7% (inactive)
16,CC1(C)OC[C@@H](COC(=O)CCc2ccc(OC[C@@H](O)CNCCNC(=O)N3CCOCC3)cc2)O1,0.6% (inactive)
17,CC(CCc1ccc2c(c1)OCO2)NN (stereo not drawn),2.3% (inactive)
18,CCCOc1ccc2c(c1)CC[C@@H]1[C@@H]2CC[C@]2(C)C(OC)CC[C@@H]12 (stereo partly drawn),-0.8% (inactive)
19,CC/C=C(\C(=O)N[C@@H]1C(=O)N2C(C(=O)OCOC(=O)C(C)(C)C)=C(COC(N)=O)CS[C@H]12)c1csc(N)n1,-0.1% (inactive)
